The text below walks through data of ChEMBL document CHEMBL3988442, “University of Dundee, Small-Polar-MMV Screening Library” (2021).

Each structure is given as a SMILES string. The campaign covered roughly 48,000 compounds. About 13,000 (27%) showed an effect of 50% or more. The list shows a part of the results.

The assay has as its system Wolbachia pipientis. The experiment in a line: Anti-Wolbachia Cell-Based Screen. Set-up: scale not given: in the data most compounds retested in dose-response had high values. The settings on record: 5 µM. It counts as functional.
On to `Cc1noc(C2CN(CC(=O)NCC3CCCO3)C2)n1` (stereo not given), for which the “Percent Effect” value came to 9.756%.

In the case of `O=C(NCCOc1cccc(Cl)c1)C1CC(=O)N(CC2CC2)C1` (stereo not given), the “Percent Effect” value amounted to -4.254%. With `Cc1cc(NCC(=O)NCC(F)(F)F)nc(-c2ccncc2)n1`, the “Percent Effect” value was 6.905%.

Consider `COc1ncccc1C(=O)N1CCCC(c2cc(C)[nH]n2)C1` (stereo not given), for which the “Percent Effect” value is -2.172%. With `Cc1nc(C)c(CN(C)C2CCN(C(=O)OC(C)(C)C)CC2)s1`, the “Percent Effect” value is -6.792%. With `Cc1nn(C)c(C)c1CCNC(C)c1ccc(-n2ccnc2C)cc1` (stereo not given), the “Percent Effect” value was -1.532%. Take `CCOc1cccc(NC(=O)c2cc(C)on2)n1`: the “Percent Effect” value turned out to be 91.67%. In the case of `Cc1cnc(C(=O)NCC2CCOc3ccccc3C2)cn1` (stereo not given), the “Percent Effect” value is recorded as -13.56%. Turning to `COCCNC(=O)C(C)N1CCN(C)CC1.O=C(O)C(=O)O` (stereo not given), the “Percent Effect” value is given as 114.3%.

As to `CCSC1(CNc2ncc(Br)cn2)CCOCC1`, the “Percent Effect” value is recorded as -0.7161%. The value for `O=C(Cc1ccco1)N1C[C@H]2CCC[C@@]2(COCC2CC2)C1` was 4.43%; that for `COc1ccccc1[C@@H]1CN(Cc2cnc(N(C)C)nc2)C[C@H]1C(=O)O` was -3.277%; that for `CCCN1CCN(Cc2cccc(OC)c2)[C@H]2CS(=O)(=O)C[C@H]21` was -4.68%.

With `CCc1nc(NC2CCCN(C(=O)C3CC3)C2)c2cnn(C)c2n1` (stereo not given), the “Percent Effect” value is on record as 100.4%. With `CCCc1cc(NCc2cc(C)on2)n2nccc2n1` the figure was 18.67%. On to `CCOCC1c2c(ncn2C(C)C)CCN1C(=O)C1CC1` (stereo not given), for which the “Percent Effect” value is 9.389%.

On to `Cc1cc2ncc(C(C)NCc3cccnc3)c(C)n2n1` (stereo not given), for which the “Percent Effect” value was 0.9631%.

For `COc1ccc(C(=O)N2CC(=O)N(C3CCC3)CC(O)C2)c(OC)c1` (stereo not given), the “Percent Effect” value was determined as 143.6%. Turning to `CCn1ccnc1CN1CCCN(C(=O)c2cc(Cl)c[nH]2)CC1`, the “Percent Effect” value is given as -1.253%. With `CNc1cc(CNC(=O)c2ccnc(OC)c2)nc(-c2ccncc2)n1`, the “Percent Effect” value was 103.5%. For `Cc1nnc(CCNC(=O)c2coc(CN3CCOCC3)c2)s1`, the “Percent Effect” value is -3.668%.

For `CC(C)c1nn(C)c(N(C)C)c1CNCC(O)c1cccc(F)c1` (stereo not given), the “Percent Effect” value was 133.5%. For the compound `Fc1cnc(N2CC[C@@H]3CN(Cc4ccncc4)CCO[C@@H]3C2)nc1.O=C(O)C(F)(F)F.O=C(O)C(F)(F)F.O=C(O)C(F)(F)F`, the “Percent Effect” value is -11.92%. In the case of `O=C(C[S+]([O-])Cc1c(Cl)cccc1Cl)N1CCc2sccc2C1` (stereo not given), the “Percent Effect” value worked out at -11.53%. In the case of `CC(=O)N1CCC(C)(c2nc(C)no2)CC1`, the “Percent Effect” value came to 134.3%. Turning to `COCc1ncn2c1CN(C(=O)C1CC=CC1)CC2`, the “Percent Effect” value is -12.78%. With `CC(=O)N1CCN(Cc2cccc3c2sc2ccccc23)CC(O)C1` (stereo not given) the figure was -0.8612%; with `Cc1cccc(CNc2cncc(-n3cccn3)n2)c1`, 4.61%. With `CN(C)S(=O)(=O)Nc1ccc(-n2nccc2C(F)(F)F)cc1` the figure was -20.66%; with `CC(C)c1nn(C)c(N(C)C)c1CNCC(O)c1ccccc1` (stereo not given), 92.25%; with `CN(CCNC(=O)Nc1cnn(C)c1)Cc1ccc(F)cc1`, 113%. For the compound `CCOCCN1CCC(c2cnccn2)CC1`, the “Percent Effect” value stood at 103.5%. With `Cc1cc(C(=O)N2CCN(Cn3cc(Cl)cn3)CC2)on1` the figure was 0.1609%; with `Cc1n[nH]c(C)c1NC(=O)CN1CCCC1c1noc(C2CC2)n1` (stereo not given), 90.47%. The value for `CC(=O)N1CCc2ccccc2C1CC(=O)NCc1nnc(C)o1` (stereo not given) was -6.807%. Consider `COCCN1CC(C(=O)NCc2cccnc2-n2cccn2)CC1=O` (stereo not given), for which the “Percent Effect” value was determined as 120.6%. The value for `O=C(NCC1CC1)[C@H]1C[C@@H]2CCN(CCc3ccccc3)C[C@H]2O1.O=C(O)C(F)(F)F` was 16.57%; that for `N#Cc1cccc(CN2C[C@@H](F)[C@@H](OCc3nc4ccccc4[nH]3)C2)c1` was 3.783%; that for `COc1cccc(OCCc2nc3c(cc2C(N)=O)CCC3)c1` was 92.52%. The value for `COc1cccc(OCCCc2cncc(C(N)=O)c2)c1` was -6.464%; that for `CCN(C)S(=O)(=O)NCC1(c2cccc(Br)c2)CC1` was 0.1722%. With `COCCCNS(=O)(=O)c1cc(C)sc1C` the figure was 1.598%; with `CCNC(=O)[C@@H]1C[C@@H](NC(=O)c2cc(C)on2)CN1Cc1ccccn1`, 121.6%. On to `COc1ccc2c(c1)C(=O)N(C)C1(CCN(C(=O)OC(C)(C)C)CC1)N2`, for which the “Percent Effect” value is given as -17.46%. Take `Cc1nc(C)n(CC2CCCN2Cc2ccccn2)n1` (stereo not given): the “Percent Effect” value is on record as 5.197%. Consider `CN1CCN(Cc2cn3c(n2)CN(C(=O)c2ccccn2)CC3)CC1.O=C(O)C(F)(F)F.O=C(O)C(F)(F)F.O=C(O)C(F)(F)F`, for which the “Percent Effect” value amounted to 6.364%. Take `CC(C)N1[C@H](Cn2cncn2)C[C@@H]2CN(Cc3ccsc3)CC[C@@H]21.O=C(O)C(F)(F)F`: the “Percent Effect” value is on record as 4.812%. Regarding `CNC(=O)c1nnn(-c2ccccc2F)c1-c1ccccn1`, the “Percent Effect” value was -7.96%. The value for `NC(CC1CCCC1)c1ccc(Oc2ccccc2)cc1` (stereo not given) was -4.539%. Consider `Cc1cn(-c2ccccc2)nc1NS(=O)(=O)c1cc(C(=O)O)cs1`, for which the “Percent Effect” value is given as 3.492%.
